From PubChem
Hits are enriched below; roughly 3% of the tested compounds scored in any of these assays.
Nrf2 ARE act – qHTS of Nrf2 Activators; Potency, µM (highest dose often 46.1 µM), for inactives: top-dose activation, hits mostly activators; AREc32 ARE-luciferase reporter (MCF7-derived line), luminescence, 24 h; actives 0.31% (n = 410,000); also: potency is read from the fitted curve at half-maximal effect; % of control where 0% means no effect; nearly all actives have a fitted effect of over 65% in size
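Luminescent ARE reporter assay in AREc32_Fluc cells: overnight plating at 37 deg C, 24 hr compound incubation, Steady-Glo added, 30 min RT before reading.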
D3 antag – qHTS of D3 Dopamine Receptor Antagonist: qHTS; D(3) dopamine receptor (Homo sapiens), P35462; D3R cells, DiscoveRx beta-arrestin luminescence, antagonist mode; active compounds read low; max response, negative = inhibition, %; actives 2.5% (n = 360,000); in the data active = max response below about -50%; inconclusive = no clear call, values can overlap the other calls; also: % is scaled to controls: 0 for no effect and ±100 for the full control effect
Target sequence (P35462 whole entry, looked up): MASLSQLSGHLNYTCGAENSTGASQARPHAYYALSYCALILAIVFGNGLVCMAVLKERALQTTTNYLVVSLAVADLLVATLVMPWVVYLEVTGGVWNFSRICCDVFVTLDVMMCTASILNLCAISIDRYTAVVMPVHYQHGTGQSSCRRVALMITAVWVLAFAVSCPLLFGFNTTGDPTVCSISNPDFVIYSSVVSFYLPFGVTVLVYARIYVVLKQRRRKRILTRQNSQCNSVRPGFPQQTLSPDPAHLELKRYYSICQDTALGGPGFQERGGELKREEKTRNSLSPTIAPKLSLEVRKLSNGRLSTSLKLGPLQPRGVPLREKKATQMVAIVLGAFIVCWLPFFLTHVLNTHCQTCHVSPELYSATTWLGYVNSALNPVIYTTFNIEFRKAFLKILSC
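Cells expressing the human receptor were seeded at 1500 cells/well, incubated overnight at 37 degrees C in 5% CO2, then exposed to library compounds with dopamine controls for 90 minutes at 37 degrees C before luminescent detection.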
D3 ag – qHTS of D3 Dopamine Receptor Agonist: qHTS | D3R DiscoveRx beta-arrestin cells, luminescence, 90 min | max activation, % | actives 0.58% (n = 410,000); in the data active = max activation above about 30%; also: 0% is about no effect
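Agonist mode: compounds and dopamine controls were applied to plated cells for 90 min at 37 degrees C after an overnight attachment at 1500 cells/well. Luminescent read-out followed 30 - 60 minutes at room temperature with DiscoveRx detection reagent.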
GRP78 ERSR act – qHTS for Inducers of the Endoplasmic Reticulum Stress Response (ERSR) in Human Glioma: qHTS; U87-MG GRP78 promoter luciferase reporter, 16 h; Potency, µM, for inactives: top-dose activation, usual class: activators; actives 0.02% (n = 420,000); also: potency is read from the fitted curve at half-maximal effect; series mostly up to about 76 µM; % of control where 0% means no effect; nearly all actives have a fitted effect of over 35% in size
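Stably transfected U87-MG human glioma cells carrying a GRP78-based luminescent sensor were seeded at 1000 cells/well, pin-dosed with compounds and incubated 16 h. Luciferase reagent was then added, and end-point luminescence was read after 10 min at room temperature.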
* = called active by the depositor; u = inconclusive; x = no result given. Unless noted, calls follow the shape of the dose curve; as a rule, active = well fitted curve in the direction sought with a large enough effect; inconclusive = small, poorly fitted or top-dose-only effect, or another doubt; inactive = no such curve, though single readings can be large; an effect the other way counts as inactive or inconclusive.

SMILES	Nrf2 ARE act	D3 antag	D3 ag	GRP78 ERSR act
O=C(c1cccc(C(=O)N2CCN(Cc3ccccc3)CC2)c1)N1CCN(Cc2ccccc2)CC1	2%	-15	2	8%
CN1C(=O)/C(=C/c2cccc(Cl)c2)Sc2ccc(C(=O)N3CCCC3)cc21	-1%	23	39*	-3%
COC(=O)c1cc2sccc2n1Cc1ccc(F)cc1Cl	1%	x	0	2%
COc1ccc(F)cc1C(=O)C1CCCN(Cc2ccc3c(c2)OCCO3)C1 (configuration not stated)	-1%	-105*	-3	-2%
Cc1nn(Cc2ccc([N+](=O)[O-])cc2)c(=O)n1-c1c(F)cccc1F	0%	-61*	1	-2%
Cc1cccc(Cn2cnc3c(cnn3C(C)(C)C)c2=O)c1F	x	x	x	-2%
COCc1c(C(=O)N2CCC(N(C)C)C2)cnn1-c1ncc2c(n1)-c1ccccc1CCC2 (configuration not stated)	x	x	x	-4%
CC1CN(CCCCOc2cccc(Oc3ccccc3)c2)CC(C)O1 (configuration not stated)	0%	u	-13	-5%
Cc1cnc(=O)[nH]c1SCc1ccc(C(F)(F)F)cc1	0%	-5	31*	u
COc1cc(-c2nn3c(-c4cc(-c5ccccc5)n[nH]4)nnc3s2)cc(OC)c1OC	x	x	x	0%
COC(=O)c1c(-c2ccc(C)cc2)csc1NC(=O)Cc1ccc(OC)c(OC)c1	0%	93	32*	0%
O=C(CN1CCC(n2nnc3cc(C(F)(F)F)ccc32)CC1)N1CCc2ccccc21	-1%	-26	-15	0%
Cc1cc(C)c(C#N)c(SCC(=O)c2ccccc2)n1	2.8µM*	-16	-10	-3%
O=C(NCc1ccc2c(c1)CCN2C(=O)c1ccncc1)c1ccc(Cl)cc1	0%	x	1	-2%
CCc1n[nH]c(=S)n1/N=C/c1cc(OC)cc([N+](=O)[O-])c1O	0%	-94*	-27	-9%
CC(=O)OCC(NC(=O)C(Cc1ccccc1)NC(=O)OC(C)(C)C)C1OC(n2cc(F)c(=O)[nH]c2=O)C(OC(C)=O)C1OC(C)=O (configuration not stated)	x	x	x	1%
COc1ccc(C(NC(=O)C2CCN(CCCc3ccccc3)CC2)c2ccccn2)cc1 (configuration not stated)	0%	-22	6	-1%
Cc1cccn2c(Nc3ccc4c(c3)OCCO4)c(-c3ccc(Br)o3)nc12	0%	x	44*	-1%
COc1cccc(NS(=O)(=O)c2ccc3c(c2)N(C)C(=O)CC(=O)N3C)c1	0%	x	5	-1%
COc1cc(/C=C/c2ccc3cccc(O)c3n2)cc(Br)c1OC	u	-55*	-18	4%
COc1ccc(C(NC(=O)C2CCN(CCCOc3ccccc3)CC2)c2ccccn2)cc1 (configuration not stated)	-1%	-110*	-24	-2%
CCOC(=O)N1CCc2c(sc3c2c(=O)n(Cc2ccccc2)c(=O)n3CC(=O)Nc2ccccc2F)C1	0%	x	3	-1%
Cn1cnnc1SCC(=O)Nc1ccc(C#N)cc1	-1%	x	0	-4%
CC(C)NC(=S)N(C)C1(c2ccccc2Cl)CCCCC1=O (configuration not stated)	0%	-2	10	-3%
O=[N+]([O-])c1ccccc1OCCCNCc1ccccc1	-1%	-63*	-12	-4%
SMILES	Nrf2 ARE act	D3 antag	D3 ag	GRP78 ERSR act
COc1cccc(CNC(=O)CCC2CCCN(C(=O)c3cccc(Cl)c3)C2)c1 (configuration not stated)	2%	-1	42*	-1%
CCc1nc(NCc2ccc3c(c2)OCO3)c2oc3ccccc3c2n1	3%	-66*	-5	4%
Cc1cccc(CNCCn2cc(C(=O)Nc3ccccc3)nn2)c1	x	x	x	4%
CC(=NNC(=S)N1CC2CCC(CC2)C1)c1cccc(C)n1	17%	-73*	1	12%
Cc1ccnc2c(N)cccc12	x	x	x	3%
OC(COc1ccc(Cl)cc1)CN1CCN(c2cccc(Cl)c2)CC1 (configuration not stated)	5%	u	1	6%
CCN(CC)CCOC(=O)C(c1ccccc1)C1CCCCC1 (configuration not stated)	0%	-89*	-84	-1%
O=C(NCC(c1ccco1)N1CCCC1)c1ccc(Cl)cc1 (configuration not stated)	0%	-67*	-2	-3%
Cc1oc(-c2ccccc2F)nc1CS(=O)(=O)CC(=O)NCCCN1CCc2ccccc2C1	3%	-77*	-13	0%
Cc1cc(C)n2cc(CSc3nnc(N)s3)nc2n1	-1%	-53*	1	0%
COc1ccc(NC(=O)CCN2CCN(c3ccc(F)cc3)CC2)cc1	-1%	-98*	8	-1%
Cc1occc1C(=O)N/N=C/C=C/c1ccccc1	-5%	-22	-1	1%
Cc1ccc(C(=O)N2CCCC(N(C)Cc3ccccc3)C2)s1 (configuration not stated)	1%	-62*	-12	-3%
CC(C)CCNC(=O)C(=O)Nc1cc2c3c(c1)CC(=O)N3CCC2	3%	12	39*	5%
O=[N+]([O-])c1ccc(O)c(NC(=S)Nc2ccccc2)c1	u	-78*	-7	4%
O=C(Cn1[nH]c(=O)c2ccccc2c1=O)NC1CCN(Cc2ccccc2)CC1	-1%	-72*	-8	-3%
CN(C)c1ccc(/C=C/c2ccnc3ccc(F)cc23)cc1	x	x	x	-9%
Cc1cccc(NC(=O)COC(=O)c2ccc3nc(C)c(C)nc3c2)c1	-1%	-58*	-1	1%
C(=C\c1ccnc2ccccc12)/c1ccccc1	x	x	x	2%
O=C1Nc2c(Cl)cc(Cl)cc2C1=O	27%	-93*	-12	-1%
COc1cccc(CN2CCC(n3cc(C(=O)N4CCCCC4)nn3)CC2)c1OC	x	x	x	-1%
CC1(C)CC(=O)C([C@H]2C3=C(CC(C)(C)CC3=O)Oc3ccccc32)C(=O)C1	x	x	x	-3%
O=C(NCCc1ccncc1)c1cnn(-c2ncc3c(n2)-c2ccccc2CCC3)c1C1CC1	x	x	x	-5%
Cc1nc(SCC(=O)c2ccc(F)cc2)c([N+](=O)[O-])[nH]1	6%	19	-5	0%
COc1ccccc1C(=O)N1CCCC(c2nc(SCCN3CCOCC3)ncc2C)C1 (configuration not stated)	x	x	x	-6%
SMILES	Nrf2 ARE act	D3 antag	D3 ag	GRP78 ERSR act
CCOC(=O)c1ccccc1N/C=C/C(=O)c1cccs1	6.3µM*	2	-8	6%
Cc1oc(-c2ccccc2F)nc1CN1CCC(C(=O)NCCC2=CCCCC2)CC1	2%	-57*	-2	-2%
O=C(O)c1ccccc1NC(=O)N1c2ccccc2Sc2ccccc21	1%	x	-7	1%
COc1cc(-c2nc(C)cnc2C)cc2c1OCCN(C(=O)Cc1cc(OC)c(OC)c(OC)c1)C2	x	x	x	-5%
CCCN1C(=O)C(=O)c2cc(Cl)ccc21	17%	-74*	-35	-4%
CCOc1ccc2[nH]c(C)c(CN3CCN(CC)CC3)c(=O)c2c1	0%	30	-2	-5%
Cc1cc(N/N=C/c2ccc(O)cc2)c2cccc(C)c2n1	-3%	-72*	-8	6%
